For 13 compounds, composite z-score and z-score results are on record in PubChem BioAssay.

Molecules are shown by their SMILES. The source made the active and inactive calls.

Assay [1] deals with Plasmodium falciparum Sir2 (PF13_0152, Sir2A). Description: Plasmodium falciparum Sir2A binding compounds – biochemical, small-molecule microarray, 635 nm fluorescence, primary screen (AID 1098).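 Also: score merges spot fluorescence intensity with its signal-to-noise ratio.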 As to conditions: fluorescence 635 nm, higher = more signal.
Assay [2] in a line: probe aDKK1 binding to arrayed compounds – biochemical, biotinylated probe, 635/667 nm fluorescence, primary screen (AID 1099).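 Also: score merges 667nm spot fluorescence with signal to noise across triplicate slides; reference of the scale not given here.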 To be noted: small-molecule microarray, higher = more signal.
Assay [3] in a line: probe aCHRDL2 binding to arrayed compounds – biochemical, biotinylated probe, 635/667 nm fluorescence, primary screen (AID 1100). As to conditions: small-molecule microarray, higher = more signal.
Assay [4] can be described thus: change in splice reporter luminescence, either direction, cell-based, HEK293, spliceosome inhibition project, primary screen (AID 1101).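 Also: HEK293 cells carrying a splicing-competent luciferase reporter gene; test concentration not given here.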 As to conditions: HEK293 splicing luciferase reporter, 24 h, higher = more signal, called active from +8 up or from −8 down. Background: In a reporter assay the amount or activity of a reporter protein is the signal.
The target in assay [5] is Fibroblast growth factor 10 (Homo sapiens) (UniProt O15520). Description: compounds binding fibroblast growth factor 10 – biochemical, small-molecule microarray, 635 nm fluorescence, primary screen (AID 1102). To be noted: FGF10 binding, fluorescence 635 nm, higher = more signal.
Sequence of Fibroblast growth factor 10 (Homo sapiens) (O15520 whole entry, looked up): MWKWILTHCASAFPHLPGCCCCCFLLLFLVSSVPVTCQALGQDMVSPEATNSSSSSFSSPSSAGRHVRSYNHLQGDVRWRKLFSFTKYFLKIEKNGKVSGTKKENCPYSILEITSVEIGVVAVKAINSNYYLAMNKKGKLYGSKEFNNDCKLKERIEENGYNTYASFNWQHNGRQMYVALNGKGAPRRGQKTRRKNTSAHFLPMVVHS
Assay [6] concerns glycogen synthase kinase-3 (GSK3A per assay name; protocol says GSK3B). Description: compounds binding glycogen synthase kinase-3 – biochemical, small-molecule microarray, 635 nm fluorescence, GSK3A, primary screen (AID 1103). Also: the record names both GSK3A and GSK3B. As to conditions: fluorescence 635 nm, higher = more signal.
Assay [7] has as its target Epidermal growth factor receptor (Homo sapiens) (UniProt P00533). Briefly: compounds binding epidermal growth factor receptor – biochemical, small-molecule microarray, 635 nm fluorescence, primary screen (AID 1104).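 Also: score merges 667 nm emission intensity with spot signal to noise over triplicate slides.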 As to conditions: EGFR binding, higher = more signal.
Assay [8] addresses Follistatin-related protein 3 (Homo sapiens) (UniProt O95633). Briefly: compounds binding follistatin-related protein 3 – biochemical, small-molecule microarray, 635 nm fluorescence, primary screen (AID 1105).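 Also: score merges emission near 667 nm and signal to noise per printed spot across three slides.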 As to conditions: FSTL3 binding, higher = more signal.
Assay [9] has as its target Dickkopf-related protein 1 (Homo sapiens) (UniProt O94907). Description: small molecules binding DKK1 protein – biochemical, small-molecule microarray, 635 nm fluorescence scan, primary screen (AID 1106).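 Also: score merges emission near 667 nm with signal to noise over three replicate slides.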 To be noted: higher = more signal.
For assay [10], the system named is Inhibin beta A chain (activin A). Description: small molecules binding activin A – biochemical, small-molecule microarray, 635 nm fluorescence scan, primary screen (AID 1107).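 Also: mouse activin A protein probed at 4.33 µg/mL on printed slides; score merges bound-protein fluorescence near 667 nm with spot signal-to-noise.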 To be noted: INHBA, higher = more signal.

Sequence of Epidermal growth factor receptor (Homo sapiens) (P00533 whole entry, looked up): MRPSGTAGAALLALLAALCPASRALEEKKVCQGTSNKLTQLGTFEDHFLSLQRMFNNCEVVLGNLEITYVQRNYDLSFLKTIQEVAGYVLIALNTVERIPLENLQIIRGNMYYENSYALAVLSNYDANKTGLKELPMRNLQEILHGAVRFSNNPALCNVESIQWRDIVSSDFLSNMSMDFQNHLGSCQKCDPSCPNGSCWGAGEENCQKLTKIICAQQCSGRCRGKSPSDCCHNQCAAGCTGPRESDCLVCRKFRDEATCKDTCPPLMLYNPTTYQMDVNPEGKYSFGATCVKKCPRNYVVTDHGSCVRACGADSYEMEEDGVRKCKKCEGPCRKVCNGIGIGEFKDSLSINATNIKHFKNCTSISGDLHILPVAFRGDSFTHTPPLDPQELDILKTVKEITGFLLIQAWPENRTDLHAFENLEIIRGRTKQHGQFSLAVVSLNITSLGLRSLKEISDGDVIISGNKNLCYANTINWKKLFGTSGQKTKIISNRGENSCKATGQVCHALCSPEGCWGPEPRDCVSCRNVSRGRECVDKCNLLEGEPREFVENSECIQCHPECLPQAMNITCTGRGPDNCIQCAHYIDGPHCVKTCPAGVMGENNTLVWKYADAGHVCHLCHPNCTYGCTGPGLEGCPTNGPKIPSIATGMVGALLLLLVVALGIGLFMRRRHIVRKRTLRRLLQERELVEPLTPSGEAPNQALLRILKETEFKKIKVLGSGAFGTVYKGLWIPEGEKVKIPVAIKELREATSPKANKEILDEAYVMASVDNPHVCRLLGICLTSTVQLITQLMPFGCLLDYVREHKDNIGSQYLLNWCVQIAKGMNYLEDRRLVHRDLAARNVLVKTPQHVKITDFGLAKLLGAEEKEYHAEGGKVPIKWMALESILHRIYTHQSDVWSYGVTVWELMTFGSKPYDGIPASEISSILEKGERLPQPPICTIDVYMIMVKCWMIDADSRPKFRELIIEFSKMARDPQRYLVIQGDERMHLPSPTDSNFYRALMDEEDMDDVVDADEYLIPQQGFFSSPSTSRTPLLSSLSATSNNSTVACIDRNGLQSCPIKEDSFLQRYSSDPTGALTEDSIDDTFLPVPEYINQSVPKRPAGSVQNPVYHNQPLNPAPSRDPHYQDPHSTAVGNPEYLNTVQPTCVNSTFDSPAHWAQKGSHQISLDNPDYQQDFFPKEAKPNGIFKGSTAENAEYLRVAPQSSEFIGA
Sequence of Follistatin-related protein 3 (Homo sapiens) (O95633 whole entry, looked up): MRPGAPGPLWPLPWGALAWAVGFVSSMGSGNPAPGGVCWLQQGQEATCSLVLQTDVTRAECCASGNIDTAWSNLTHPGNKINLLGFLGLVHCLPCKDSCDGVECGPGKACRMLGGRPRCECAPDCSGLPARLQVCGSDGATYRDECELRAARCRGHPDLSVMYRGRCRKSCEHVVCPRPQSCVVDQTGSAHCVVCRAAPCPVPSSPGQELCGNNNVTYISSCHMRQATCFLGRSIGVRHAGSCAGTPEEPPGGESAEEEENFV
Sequence of Dickkopf-related protein 1 (Homo sapiens) (O94907 whole entry, looked up): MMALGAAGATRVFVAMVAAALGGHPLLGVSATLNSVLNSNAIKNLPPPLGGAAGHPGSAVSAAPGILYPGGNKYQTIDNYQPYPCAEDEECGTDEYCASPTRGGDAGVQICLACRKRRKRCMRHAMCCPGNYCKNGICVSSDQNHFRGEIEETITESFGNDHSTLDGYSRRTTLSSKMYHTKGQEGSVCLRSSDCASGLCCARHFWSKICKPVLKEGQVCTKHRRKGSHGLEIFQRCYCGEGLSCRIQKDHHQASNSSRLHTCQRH

Regarding `COC(=O)CC=C[C@@H](C)[C@@H](C=NO[C@H](C)c1cn([C@@H]2COC[C@H]2O)nn1)NS(=O)(=O)c1ccc(C)cc1`, the composite z-score is 0.163 in [1]; -0.268 in assay [2]; -0.57 in assay [3]; 0.43 in assay [5]; 0.427 in assay [6]; 0.59 in assay [7]. The figures for the composite z-score in [8], in assay [9] and in assay [10] were 0.746, 1.07 and 0.216, respectively. For the same compound, in assay [4], the z-score was -0.0248 (inactive).

`O=C1[C@H]2[C@H]3[C@H](O)[C@H](O)CC(=NOC[C@@H](O)COCc4ccco4)[C@H]3CC[C@H]2C(=O)N1c1ccc(F)cc1F`: the composite z-score in [1] was -0.295; in assay [2], 0.0973; in [3], -0.901; in [5], -0.921; in [6] it was 0.0894; in assay [7], -0.553. Besides, the composite z-score is -0.529 in [8], -0.301 in [9] and -0.413 in [10]. In addition, the z-score in assay [4] is -2.86 (inactive).

Consider `Cn1c(=O)n2n(c1=O)[C@H]1[C@H](O)[C@@H]3O[C@@H]3C(=O)[C@H]1CC2`, for which the composite z-score in [1] was 0.269; in assay [2], -0.0838; in assay [3], -0.512; in assay [5], 0.946; in [6], 0.778; in assay [7], 0.531. Moreover, the values for the composite z-score in [8], in [9] and in assay [10] were 0.534, 0.408 and 0.0134, respectively. The z-score in [4] is -0.515 (inactive).

On to `COc1cccc([C@H]2Oc3ccc(OC)cc3C(=NO[C@@H](C)c3cn([C@H](CO)Cc4ccccc4)nn3)[C@@H]2O)c1`, for which the composite z-score in assay [1] is 0.482; in [2], -0.268; in [3] it was -0.303; in assay [5], 0.167; in [6], -0.58; in assay [7], -0.0558. In addition, the composite z-score in assay [8] is -0.201; in [9], 0.113; in [10], 0.176. For the same compound, the z-score in [4] is -0.0241 (inactive).

On to `CC(C)=CCCC(C)=CCON=C1C[C@@H](O)[C@@H](O)[C@@H]2[C@@H]3C(=O)N(Cc4ccccc4)C(=O)[C@@H]3CC[C@H]12`, for which the composite z-score is 0.639 in [1]; -0.21 in assay [2]; -0.659 in [3]; 0.932 in [5]; 1.12 in assay [6]; 0.611 in assay [7]. In addition, the composite z-score in assay [8] is 1.14; in assay [9], -0.523; in assay [10], 1.11. The z-score in [4] is -1.83 (inactive).

With `CO[C@@H]1COC(=O)[C@H](CCSC)NC(=O)CC=C[C@@H](C)COC(=O)CCC[C@H]1C`, the composite z-score in [1] is 0.919; in assay [2] it was -0.374; in assay [3], -1.25; in assay [5], 0.399; in [6], 1.26; in assay [7], 1.03. Also, the composite z-score in assay [8] is 1.03; in assay [9] it was 2.36; in assay [10], -1.51. For the same compound, the z-score in [4] was -0.433 (inactive).

Turning to `O=C1[C@H]2[C@H]3[C@H](O)[C@H](O)CC(=NOCc4ccccc4)[C@@H]3CC[C@H]2C(=O)N1C[C@@H]1CCCO1`, the composite z-score in assay [1] was 0.0048; in assay [2] it was -0.168; in [3] it was -0.21; in assay [5] it was 0.179; in assay [6], -0.451; in assay [7] it was -0.0735. For the same compound, the composite z-score in assay [8] was -0.304; in [9] it was -0.028; in assay [10] it was 0.164. Besides, in assay [4], the z-score was 0.274 (inactive).

With `C[C@H](ON=C1[C@H]2CCn3c(=O)n(-c4ccccc4)c(=O)n3[C@H]2[C@H](O)[C@@H]2O[C@H]12)c1cn([C@H](CO)Cc2ccccc2)nn1`, the composite z-score in assay [1] is -0.0041; in [2], -0.15; in [3] it was -0.519; in [5], 0.513; in [6] it was 0.266; in [7], 0.377. The results for the composite z-score in assay [8], in assay [9] and in [10] were 0.659, 0.559 and 0.437, respectively. In assay [4], the z-score is -0.421 (inactive).

As for `Cc1ccc(S(=O)(=O)N[C@H]2COC(=O)CC=C[C@H](C)[C@@H](NS(=O)(=O)c3ccc(C)cc3)COC(=O)CC=C[C@@H]2C)cc1`, the composite z-score in assay [1] was -0.0784; in [2], -0.217; in [3], -0.588; in assay [5], 0.925; in assay [6], 0.607; in assay [7], 0.364. The composite z-score in [8] is 0.577; in assay [9], 0.486; in [10], -0.136. In addition, the z-score in [4] was 0.647 (inactive).

Take `Cn1c(=O)n2n(c1=O)[C@H]1[C@H](O)[C@@H]3O[C@@H]3C(=NOCc3ccccc3)[C@H]1CC2`: the composite z-score is 0.421 in [1]; -0.263 in assay [2]; -0.374 in assay [3]; -0.414 in assay [5]; -0.046 in assay [6]; -0.0492 in assay [7]. The composite z-score in assay [8] was -0.136; in assay [9], -0.0857; in assay [10], -0.241. Further, in [4], the z-score was 2.48 (inactive).

Consider `CCc1cc2c(nc1CC)CCN(CCC(C)=NO[C@@H](C)c1cn([C@H](CO)Cc3ccccc3)nn1)C2`, for which the composite z-score is 0.6 in assay [1]; -0.102 in assay [2]; 0.0143 in assay [3]; -0.122 in [5]; -0.32 in assay [6]; 0.253 in [7]. The composite z-score was 0.474 in [8], 0.436 in assay [9] and 1.29 in assay [10]. Besides, the z-score in assay [4] is 0.113 (inactive).

On to `COC(=O)[C@H](C)NC(=O)CCC1CC(OC(=O)NCc2ccc3c(c2)OCO3)CC2(CCCC(COC(=O)NCC3CCCCC3)O2)O1` (stereo not given in full), for which the composite z-score in [1] was 0.74; in assay [2] it was -0.21; in [3], -0.647; in [5], 1.29; in [6], 0.98; in assay [7], 0.621. For the same compound, the composite z-score is 1.07 in assay [8], 0.822 in assay [9] and -0.144 in assay [10]. For the same compound, in assay [4], the z-score was 0.507 (inactive).

With `Cc1cc2c(nc1C)CCCCN2CC(C)ON=C[C@@H](C)[C@H](OCc1ccccc1)C(C)C` (stereo not given in full), the composite z-score in assay [1] is -0.504; in assay [2], -0.873; in assay [3] it was -0.122; in [5] it was -1.92; in [6], -1.05; in assay [7], -1.85. The composite z-score in assay [8] was -0.934; in [9], -0.969; in assay [10], 0.911. In addition, the z-score in [4] is -0.037 (inactive).
